This is an account of results in PubChem BioAssay (NCI).

Holding throughout (experiment): NCI-60 one-dose screen, 48 h (100 = growth as untreated, 0 = no growth, -100 = all killed)
Common to all, as to conditions: 10 µM

Assay [1] has as its system NCI-H23 lung.
Assay [2] has as its system NCI-H226 lung.
The test system of assay [3] is NCI-H322M lung.
Assay [4] concerns HOP-62 NSCLC.
The subject of assay [5] is NCI-H522 lung.
For assay [6], the system named is A549/ATCC NSCLC.
The test system of assay [7] is 786-0 renal.
The subject of assay [8] is COLO 205 colon.
The subject of assay [9] is DU-145 prostate.
In assay [10] the test system is NCI-H460 lung.

Compounds without any hit were thinned out: in the full panel of roughly 83,000, 20% have a hit.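 48-hour exposure, single concentration, 96-well plates; percent growth endpoint where 0 means no net growth. Active: below 10.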 A number with no mark means an inactive call. Calls of active or inactive are those of the source.

For `O=C(c1cccs1)c1ccccc1Cc1ccccc1`, the growth in assay [1] was 102%; in assay [2], 92.3%; in assay [3], 83.6%; in [4] it was 96.6%; in [5], 100%; in [6], 89.1%. For the same compound, the growth in assay [7] is 108%; in assay [8], 116%; in assay [9], 128%.

With `CCC(=O)N1C/C(=C/c2ccc(Br)cc2)C(=O)/C(=C/c2ccc(Br)cc2)C1`, the growth in [1] was -46.2% (active); in assay [2], -62.8% (active); in assay [3] it was -27.2% (active); in assay [4] it was -67.4% (active); in assay [5], -79.6% (active); in assay [6], -27.2% (active). In addition, the growth in assay [7] is -77.3% (active); in assay [8], -93.1% (active); in assay [9] it was -65.4% (active).

`CC(=O)N(C)c1ccc(Nc2ccc(Nc3ccc(N(C)C(C)=O)cc3)c3c2C(=O)c2ccccc2C3=O)cc1`: the growth is 87.3% in assay [1]; 84.2% in assay [2]; 75.4% in [3]; 75.2% in assay [4]; 53.8% in assay [5]; 63.5% in assay [6]. Moreover, the growth in assay [7] is 78.7%; in [8], 70.6%; in assay [9] it was 91.2%.

For `O=C1OCC2=C1C(c1cccc(Cl)c1)c1cc3c(cc1N2CCO)CCC3` (stereo not given), the growth is 8.79% (active) in assay [1]; -18.1% (active) in assay [2]; 33% in assay [3]; 21% in [4]; -29.2% (active) in assay [5]; 11.7% in [6]. For the same compound, the growth in assay [7] was 18%; in assay [8], -47.1% (active); in assay [9], -46.2% (active).

Consider `CC/C(=C(/c1ccc(OCCN(C)C)cc1)c1ccc(OC(=O)CCCCCCCCC(=O)c2c(C)[nH]c(/C=C3\N=C(c4ccc[nH]4)C=C3OC)c2C)cc1)c1ccccc1`, for which the growth in [1] is 88%; in [2] it was 52.6%; in assay [3], 77%; in assay [4], 75.9%; in assay [10] it was 46.9%; in [5], 54.5%. The growth was 63.9% in assay [7], 88% in assay [8] and 67.6% in assay [9].

As to `COc1ccc(CN2CCC(N3CCCC3=O)c3cc(Cl)ccc32)cc1` (stereo not given), the growth in assay [1] is 96%; in assay [2], 114%; in assay [3] it was 104%; in assay [4] it was 98.3%; in [5] it was 75.6%; in [6] it was 104%. The growth was 109% in assay [7], 110% in [8] and 116% in assay [9].

Turning to `COc1cc2c(cc1OC)N(CCO)C1=C(C(=O)OC1)C2c1ccc(Cl)c(Cl)c1` (stereo not given), the growth was 104% in assay [1]; 103% in assay [2]; 95.2% in assay [3]; 98% in assay [4]; 77.4% in assay [5]; 98.6% in assay [6]. The growth was 93.5% in assay [7], 116% in assay [8] and 109% in [9].

For the compound `O=C(Nc1ccncc1)C(=O)c1cn(S(=O)(=O)c2cccc(Cl)c2)c2ccccc12`, the growth in [1] was 54.2%; in assay [2], 77.9%; in assay [3], 102%; in assay [4], 79.3%; in [5], 32.1%; in [6], 75.5%. The growth in [7] is 72.8%; in assay [8] it was 117%; in [9] it was 83.9%.

On to `O=C(CNC(=O)OCc1ccccc1)NCC(=O)Oc1ccc([N+](=O)[O-])cc1`, for which the growth in assay [1] is 102%; in assay [2], 99%; in [3], 107%; in assay [4], 107%; in [5], 89.6%; in [6], 23.6%. The growth is 103% in assay [7], 99.2% in assay [8] and 111% in assay [9].

For the compound `COc1ccc(NC2=NC(C)(CO)CS2)cc1` (stereo not given), the growth is 97.1% in assay [1]; 103% in assay [2]; 102% in assay [3]; 94.6% in assay [4]; -14.7% (active) in [5]; 42.8% in assay [6]. Further, the figures for the growth in assay [7], in assay [8] and in assay [9] were 105%, 117% and 120%, respectively.

Regarding `COc1ccc(-c2cc(/C=C3\C(=O)Nc4ccc(Cl)cc43)[nH]n2)cc1OC`, the growth in [1] is 101%; in [2], 85.5%; in assay [3], 70.6%; in assay [4] it was 97.7%; in [5], 89%; in assay [7], 102%. Besides, the values for the growth in [8] and in assay [9] were 89.7% and 76.4%, respectively.

`O=S(=O)(NCCNc1nccc(-c2c(-c3ccc(F)cc3)nc3sccn23)n1)c1ccc2ccccc2c1`: the growth in [1] is 90.8%; in assay [2], 92.7%; in assay [3] it was 73%; in assay [4], 88.5%; in assay [5], 75.5%; in assay [6], 43.8%. Besides, the figures for the growth in assay [7], in [8] and in [9] were 89.4%, 57.4% and 78.8%, respectively.

As for `COc1cc(Nc2ccnc(NCCCNc3ccnc4cc(Cl)ccc34)n2)cc(OC)c1`, the growth in assay [2] is 87.6%; in assay [3], 15.2%; in assay [4] it was 27.4%; in [10], -4.19% (active); in assay [5], -44.8% (active); in [7], -90.9% (active). The figures for the growth in [8] and in [9] were -92.2% (active) and 34.3%, respectively.

Turning to `O=C(O)CN1C(=O)c2cccc3cccc(c23)C1=O`, the growth in [2] is 96.5%; in assay [3] it was 102%; in [4], 97.4%; in [10], 110%; in assay [5], 94.1%; in assay [7] it was 91.7%. Also, the growth in assay [8] is 105%; in assay [9], 117%.

As for `CC1=C(N2CCOCC2)C(N2CCOCC2)=C(C)C(=O)C1=O`, the growth in assay [2] was 98.2%; in assay [3], 114%; in [4], 93.6%; in assay [10], 104%; in [5] it was 99.1%; in assay [6], 102%. The growth in [7] is 102%; in assay [8] it was 103%; in assay [9], 108%.

As to `CNc1ncc(-c2ccc(C(F)(F)F)cc2)c(NC2CCCCCC2)n1`, the growth was 70.3% in assay [2]; 76.6% in assay [3]; 92.6% in [4]; 87.8% in [10]; 57.6% in [5]; 69.1% in assay [6]. The growth was 79.4% in [7], 68.5% in assay [8] and 91% in [9].

In the case of `CCN(CC)CCC(CNc1c(C)cnc2cc(Cl)ccc12)c1ccc(Cl)c(Cl)c1` (stereo not given), the growth in [2] was 85.9%; in assay [3], 51.8%; in assay [4] it was 68.8%; in assay [10], 63.8%; in assay [5] it was 49.2%; in [7], 60.2%. Also, the growth in [8] is -56.5% (active); in assay [9] it was 73.8%.

In the case of `Cc1ccc2oc3nc(C)c(C(=O)NCc4ccccc4)cc3c(=O)c2c1`, the growth in [2] was 104%; in assay [3], 76.8%; in assay [4], 100%; in assay [10], 41.4%; in assay [5], 76.7%; in [6], 73.5%. Also, the growth in assay [7] was 55.6%; in [8], 23.8%; in assay [9], 86.9%.

Regarding `CCN(CC)CCN1CC(=O)Nc2cc(Cl)ccc21`, the growth in [2] is 95.1%; in assay [3] it was 104%; in [4] it was 103%; in assay [10], 104%; in assay [5], 92.7%; in [6] it was 102%. Besides, the growth in [7] is 115%; in assay [8], 102%; in assay [9] it was 120%.

In the case of `COc1cc(-c2nn3c(/C=C4/C(=O)Nc5ccccc54)c(-c4ccc(C)cc4)nc3s2)cc(OC)c1OC`, the growth in assay [2] is 96.4%; in assay [3], 73.5%; in assay [4], 79.5%; in [10], 29%; in [5], 58%; in [6] it was 29.8%. The growth in [7] is 70.9%; in assay [8], 68.5%; in [9] it was 14%.

As to `Cc1nc2ccc(CN(C)c3ccc(C(=O)N[C@@H](CCC(=O)O)C(=O)O)s3)cc2c(=O)[nH]1`, the growth in assay [2] is 56.1%; in assay [3], 85.9%; in [4], 28.6%; in assay [10], 29.1%; in assay [5], 71.9%; in [6], 60%. Besides, the growth in [7] is 18.3%; in assay [8], 58.5%; in assay [9], 52.6%.

Turning to `COc1cccc(NC(=O)c2sc3nc4c(cc3c2N)C(O)CCC4)c1` (stereo not given), the growth in [2] is 66.9%; in assay [3] it was 44.5%; in [4] it was 32.6%; in assay [10], 10.2%; in assay [5], -10.5% (active); in [6] it was 22.3%. The growth in assay [7] is 43.5%; in assay [8], -7.73% (active); in [9], -10.9% (active).

With `Cc1cc2ccccc2nc1-c1ccccc1F`, the growth in assay [2] is 98.9%; in assay [3], 128%; in assay [4], 94.6%; in [10], 107%; in [5] it was 122%; in assay [6], 92.4%. Moreover, the growth in [7] was 95.1%; in [8], 110%; in assay [9], 116%.

On to `COc1ccc2c(c1)N(CCO)C1=C(C(=O)OC1)C2c1ccccc1` (stereo not given), for which the growth was 36.3% in [2]; 41.7% in assay [3]; 24% in assay [4]; 9.29% (active) in assay [10]; -24.9% (active) in assay [5]; 46.6% in assay [6]. The growth in assay [7] was 37.9%; in [8], 8.42% (active); in [9], 16.4%.

For `Clc1cccc(-c2nc(-c3cccs3)no2)c1`, the growth is 100% in assay [2]; 114% in assay [3]; 97.8% in [4]; 110% in assay [10]; 92% in assay [5]; 94.1% in assay [6]. Further, the results for the growth in assay [7], in assay [8] and in [9] were 99.6%, 114% and 120%, respectively.

Turning to `COc1cc(-c2nc(-c3nnc(-c4ccc(F)c(Cl)c4)o3)c3ccccn23)cc(OC)c1OC`, the growth in [2] is 15.3%; in [3], 54.5%; in assay [4] it was -65.6% (active); in assay [10], 7.43% (active); in [5], 5.92% (active); in assay [6] it was 23.7%. Also, the figures for the growth in [7], in assay [8] and in assay [9] were 45.5%, 43.7% and 41%, respectively.
